# The sample as a whole holds a higher share of hits than the screen did.
# TTR transcr act = TTR transcription activation, primary screen | hit rate 1.3% among 92,000 | activation, % at 16.7 µM | SH-SY5Y TTR promoter Gaussia luciferase, luminescence; 100% = recombinant luciferase protein wells;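 active = activation above the mean of all tested compounds plus 3 SD, cut at about 9.5% in these data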;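 note: cells exposed to compounds for one day before reading; 0% = median of all test compound wells on the plate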
# HuH7 TTR inh = HuH7 TTR transcription inhibition, counter-screen. shares compounds with TTR transcr act. HuH7 TTR promoter-Gaussia luciferase reporter, luminescence. inhibition, % at 16.7 µM. hit rate 4% among 1,100. AID 1117279;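 active = average inhibition above the solvent-only control wells' mean plus 3 SD, cut at about 15% in these data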;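 note: 0% = cells with DMSO only and 100% = cells with inhibitor control FD; inhibitors lower well luminescence so higher value means more inhibition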
# TTR up confirm = human TTR transcription activation, confirmation; activation, % at 16.7 µM; shares compounds with TTR transcr act; SHSY5Y TTR promoter Gaussia luciferase, luminescence; 100% = purified Lucia enzyme wells, no cells; 1,100 tested, under 10 active;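 active = mean activation above a set limit taken from the earlier primary screen, cut at about 11% in these data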;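 note: 0% = DMSO-treated cells and 100% = recombinant Lucia luciferase without cells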
# * hit, by the source's call.
SMILES,TTR transcr act,others
Cc1ccc(NC(=O)CCn2ccc([N+](=O)[O-])n2)nc1,29*,HuH7 TTR inh=8;TTR up confirm=1
COC(=O)CN(C#N)c1nc(N(C)C)nc(N(C)C)n1,13*,HuH7 TTR inh=-8;TTR up confirm=3
O=C(NC1CCCC1)C(c1ccccc1)n1c(-c2ccc3c(c2)CCO3)nc2ccccc21 (centres undefined),1,
COc1ccc(/C=C(/C#N)C(=O)Nc2cc(C)ccc2C)cc1C(=O)O,-1,
O=S1(=O)c2ccc(N3CC[C@H](O)C3)cc2O[C@H]2CCN1C2,4,
O=C(Nc1c(-c2ccc(F)cc2)nc2ncccn12)c1ccccc1,2,
CC(C)CCN1CCC[C@]2(N[C@H](c3ccccc3)[C@@H]3C(=O)N(Cc4ccccc4)C(=O)[C@@H]32)C1=O,2,
COc1ccc(C(=O)NCCCc2ccccc2)cc1,-1,
CCOC(=O)N1CCC(N(CCN(C)C)C(=S)Nc2ccc(OCC)cc2)CC1,1,
COc1ccc(C2CC(=O)C3=C(C2)Nc2ccccc2N(C(=O)CCC(=O)O)C3c2ccc(F)cc2)cc1 (centres undefined),102*,HuH7 TTR inh=-8;TTR up confirm=1
Nc1ccn([C@@H]2O[C@H](CNCc3cccc(OC4CCCC4)c3)[C@@H](O)[C@H]2O)c(=O)n1,-1,
CC1CCN(c2c(NCC3CCC(C(=O)NCCc4ccccc4)CC3)c(=O)c2=O)CC1 (centres undefined),9,
CCCCCn1c(=S)[nH]c2cc(C(=O)N3CCCC3)ccc2c1=O,10*,HuH7 TTR inh=2;TTR up confirm=2
Cc1cc(C)c2c(N)c3cccc(C)c3nc2n1,12*,HuH7 TTR inh=-4;TTR up confirm=3
COc1ccc2c(c1)C[C@@H](CON1C(C)(C)CCCC1(C)C)N2S(=O)(=O)c1ccc(C)cc1,1,
CC1(c2ccccc2)NC(=O)N(CC(=O)Nc2ccc3c(c2)OCO3)C1=O (centres undefined),-1,
CCCn1c(=O)c(C(=O)NCc2ccccc2)c(O)c2ccccc21,-1,
Nc1c(C(=O)NCC2CCCO2)c2nc3ccccc3nc2n1-c1ccccc1 (centres undefined),11*,HuH7 TTR inh=-15;TTR up confirm=0
COc1ccc(C(=O)c2[nH]c(N)c(C(=O)NCCc3c[nH]c4ccccc34)c2-c2ccc(C(F)(F)F)cc2)cc1,0,
C=CCN1C(=O)[C@H](CC(=O)N2CCSCC2)[C@@]2(C(=O)OCC)CCCC=C12,0,
CCc1ccc(NC(=O)C2CCN(S(=O)(=O)c3c(C)noc3/C=C/N(C)C)CC2)cc1,0,
CC1(C)OC2OC(C3COC(=O)O3)C(OC(=O)c3ccccc3)C2O1 (centres undefined),25*,HuH7 TTR inh=-7;TTR up confirm=-1
COc1ccc2nc(NC(=O)C(NS(=O)(=O)c3cccc4nsnc34)C(C)C)sc2c1 (centres undefined),4,
Cc1ccc(NC(=O)COC(=O)C2CC2)c(Br)c1,0,
COc1ccccc1N(CC(=O)NCC1CCCO1)C(=O)CNS(=O)(=O)c1ccc(Cl)cc1 (centres undefined),2,
SMILES,TTR transcr act,others
COC(=O)[C@@]1(C)[C@H]2C(=O)N(C)C(=O)[C@H]2[C@H]2CN=C(SC)N21,2,
C=CCN1C(=O)[C@H](CC(=O)N2CCN(C(=O)c3ccco3)CC2)[C@@]2(C(=O)OCC)CCCC=C12,3,
O=C(COC(=O)C1CC(=O)N(c2ccc3c(c2)OCCO3)C1)Nc1ccc2c(c1)CCC2 (centres undefined),11*,HuH7 TTR inh=-12;TTR up confirm=3
CN1CCC(N[C@@H](Cc2ccccc2)C(=O)NCC(c2ccccc2)c2ccccc2)(C(=O)NC2CCCCC2)CC1,-4,
COC[C@@H]1CCCN1c1ccc2c(c1)O[C@@H]1CCN(C1)S2(=O)=O,1,
COc1ccc(CN2C(=O)CN(S(C)(=O)=O)CC2(C)c2nnnn2C2CCCCC2)cc1 (centres undefined),1,
Cc1ccc2c(c1)C1(C)C(C(C)(C)N2C=O)C1(Cl)Cl (centres undefined),1,
Nc1ccc(CCCC(=O)NCc2cccnc2)cc1,1,
Cc1c(C(=O)O)cccc1-n1c(C)cc(C=O)c1C,0,
Cc1cc(Nc2ccc3c(c2)OCCO3)c2cccc(C)c2n1,0,
CCOc1ccc(NC(=O)CN(C)C(=O)c2c(C)nn(Cc3ccccc3Cl)c2C)cc1OCC,-1,
CCc1ccc(S(=O)(=O)n2c(C)nc3ccccc32)cc1,3,
FC(F)(F)c1ccccc1-n1c(-c2cnccn2)n[nH]c1=S,-2,
C=CC[C@H](CC(=O)NCCO)C(=O)N[C@@H](COC(=O)[C@H](CC=C)CC(=O)OC(C)(C)C)Cc1c[nH]c2ccccc12,-1,
COCC(=O)Nc1nnc(-c2cccs2)s1,1,
COc1cccc(CNC(=O)CCN2C(=O)[C@@H]3Cc4ccccc4CN3C2=O)c1,1,
CC(C)(C)c1cc(C(=O)NC2CC2)n(Cc2ccc(F)cc2)n1,9.7*,HuH7 TTR inh=-28;TTR up confirm=1
C/C(=N\NC(=O)C(c1ccncc1)N1CCOCC1)c1ccc(Br)cc1 (centres undefined),2,
C[C@H](CO)N1C[C@H](C)[C@H](CN(C)C(=O)c2ccccc2F)Oc2ncc(Br)cc2C1=O,2,
CCOC(=O)c1cnc2cc(-c3ccc(Br)cc3)nn2c1C,2,
CN(CC(=O)N1CCCCCC1)S(=O)(=O)c1ccc(Br)s1,-2,
O=C(NCCc1ccccc1)OCc1cn(-c2cccc(C(F)(F)F)c2)nn1,4,
Nn1cc(-c2ccccc2)nc1SCC(=O)Nc1ccc2c(c1)OCO2,14*,HuH7 TTR inh=-22;TTR up confirm=1
O=C(Nc1ccon1)C12CC3CC(C1)CC(n1cnc([N+](=O)[O-])n1)(C3)C2,0,
O=C(CCNC(=O)c1ccccc1)Nc1ccc(F)c(Cl)c1,3,

# Screens (PubChem)
